TcdB GH inh = TcdB glycohydrolase inhibitors, primary screen, biochemical, single point, plate reader; inhibition, % at 9.99 µM; TcdB glycohydrolase enzymatic assay; AID 652162, 2013; 0.24% of 350,000 active; in the data active = inhibition above about 10%
Mtb hypoxia inh = PubChem AID 1159583 | M. tuberculosis hypoxia-regulated fluorescent reporter, fluorescence | fluorescence inhibition, % (concentration not given with the values) | 0.1% of 300,000 active; in the data active = fluorescence inhibition mostly above about 23%, no sharp cut-off; inactive = mostly below about 17%
Sa ugtP lethal = growth inhibition of ugtP-null S. aureus, primary screen, RN4220 ugtP deletion, OD600; 16 h; growth inhibition, % (no concentration beside the values); 0.54% of 330,000 active; AID 1259309, 2017; in the data active = growth inhibition above about 68%;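 note: plate controls were untreated wells for no effect and antibiotic for full effect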
Mtb BioA inh = M. tuberculosis BioA enzyme inhibitors, primary screen, biochemical, plate reader, single point, HTS | 7,8-diaminopelargonic acid synthase BioA (Mycobacterium tuberculosis) | purified M. tuberculosis BioA enzyme | inhibition, % at 9.99 µM | 0.096% of 360,000 active; in the data active = inhibition above about 40%
Y pestis TopoI = Yersinia pestis topoisomerase I inhibitors, primary screen, biochemical, cleavage product accumulation, plate reader, single point. DNA topoisomerase I (Yersinia pestis CO92). AID 504884, 2011. Y. pestis Topo-I cleavage product accumulation. 0.064% of 360,000 active. activity, % at 10 µM; in the data active = activity above about 50%, passing the limit was not always enough
Sa RN4220 lethal = growth inhibition of S. aureus RN4220, primary screen, OD600 | 16 h | inhibition, % (concentration not given with the values) | 0.33% of 330,000 active | AID 1259311, 2017; in the data active = inhibition above about 85%;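 note: plate controls were untreated cells for no effect and reference antibiotic for full effect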
* = called active by the depositor; . = no result shown; ! = not confirmed by another sample. A selection: hits, their analogues and other compounds. The true share with any hit is near 0.75%.

SMILES	TcdB GH inh	Mtb hypoxia inh	Sa ugtP lethal	Mtb BioA inh	Y pestis TopoI	Sa RN4220 lethal
O=C(NN=Cc1c[nH]c2ccc(Br)cc12)c1ccn(Cc2ccc(Cl)cc2Cl)n1	.	.	-29	.	.	-11
CC(C)Oc1ccc(Cc2cnc(N)nc2N)cc1	.	4	91*	.	6	17
O=C(Cn1nnc(-c2ccc(F)cc2)n1)Nc1cccc(S(=O)(=O)N2CCCC2)c1	0	35*	3	-2	-3	0
CCOC(=O)C1C2COc3ccccc3C2N2C(=O)C(C)NC(=O)[C@@]12C (some centres undefined)	.	1	-2	.	.	-2
CC(=O)OCC1=C(C(=O)O)N2C(=O)C(NC(=O)c3ccc(F)cc3)C2SC1 (centres undefined)	-2	-5	100*	.	-1	100*
Cc1cc(C)c2nc(C)cc(N/N=C/c3ccc(O)cc3)c2c1	16*	.	.	-2	-5	.
CCC(=O)c1ccc(OCC(=O)O)cc1	.	-16	16	.	-1	18
CCC[C@@H](CN1CCC[C@H]1CN1C(N)=NC[C@@H]1Cc1ccccc1)N1C[C@@H]([C@H](C)CC)N(CCc2ccc(Cl)c(Cl)c2)C1=N	.	.	.	3	0	.
CCC(CO)NC(=O)C1C=C2c3cccc4c3c(cn4C)CC2N(C)C1 (centres undefined)	.	12	9	.	.	9
Cc1ccc(C)c(CSc2nnc(CCN)o2)c1	.	4	-8	3	-7	3
COC(=O)C1=C(c2ccc(F)cc2OCc2ccccc2)CC2CCC1N2C(=O)NCCNC(C)=O (centres undefined)	.	6	3	.	.	4
CCN(C(=O)c1ccccc1F)c1nc(-c2ccc(OC)cc2)cs1	1	18	90*	-1	18	-7
Cc1cccc(NC(=O)c2ccc(N3CCOCC3)c([N+](=O)[O-])c2)n1	13*	-4	6	-2	5	9
Cc1[nH]ccc(=O)c1OCc1c(Cl)cccc1Cl	.	-11	0	0	-2	2
COc1ccc(/C=C/c2c(-c3ccc(OC)cc3)oc3ccc(-c4ccc(OC)cc4)cc23)cc1	1	.	.	-3	-6	.
COc1ccc(C(=O)/C(C#N)=N/Nc2ccc([N+](=O)[O-])cc2)cc1	1	.	.	.	1	.
CC1CN(C(C)CO)C(=O)Cc2cc(NC(=O)Nc3cccc4ccccc34)ccc2OC1CN(C)S(C)(=O)=O (centres undefined)	.	9	-15	.	.	1
C=CCC(CC(=O)NC(CO)Cc1ccccc1)C(=O)NC(COC(=O)C(CC=C)Cc1ccc(F)cc1)Cc1ccccc1 (centres undefined)	.	38*!	18	.	.	9
N#Cc1ccc(CSc2ncnc3c2cnn3Cc2ccccc2)cc1	.	.	42	0	4	-8
CCOc1ccc(C(=O)NN=Cc2cc([N+](=O)[O-])cs2)cc1	.	12	6	.	.	6
Cc1scc(C(=O)N2CCN(c3ccc(Cl)cc3)CC2)c1C	11*	0	6	-1	35	15
CC(Oc1cccc(Cl)c1)C(=O)Nc1cc(S(=O)(=O)N2CCOCC2)ccc1N1CCCCC1 (centres undefined)	1	7	-1	.	71*	-3
COc1ccc(NC(=O)CC(C)=NNC(=O)c2cnccn2)cc1Cl	.	-2	4	.	.	11
COc1ccc(C(=O)C(C#N)=NNc2cccc([N+](=O)[O-])c2)cc1	.	14	87*	.	.	86*
Cc1cc(C)n(CC(=O)NC2C(=O)N3C(C(=O)O)=C(CSc4nnc(C)s4)CSC23)n1 (centres undefined)	0	.	100*	.	-7	100*
SMILES	TcdB GH inh	Mtb hypoxia inh	Sa ugtP lethal	Mtb BioA inh	Y pestis TopoI	Sa RN4220 lethal
CC1CN=C(Nc2cccc(S(=O)(=O)N(C)C)c2)S1 (centres undefined)	14*	11	10	.	4	8
Clc1ccc(CO/N=C/c2cccs2)cc1	-10	.	.	-1	-3	.
COc1ccc(CS(=O)(=O)/C(Cl)=C(/Cl)C(=O)Nc2ccc(OC)nc2)cc1	.	.	100*	1	5	26
CCOC(=O)C(=O)NNc1ccc(C)cc1	.	-9	7	.	-2	6
Cc1occc(=O)c1OC(=O)Nc1ccc(Cl)c(Cl)c1	0	-2	99*	.	3	99*
O=C(NCCc1ccc(Cl)cc1)c1ccc(CNc2c(N3CCOCC3)c(=O)c2=O)cc1	2	42*	4	0	15	9
O=C(NC(Cc1ccccc1)C(=O)OCc1ccccc1)c1nc[nH]c1C(=O)N1CCNCC1 (centres undefined)	.	14	1	.	.	4
Cn1c(COc2cccc3ccccc23)nnc1SCC(=O)OC1CCCCC1	1	11	92*	1	16	97*
COC1=CC2C3=C(C(NC(C)=O)CCc4cc(OC)c(OC)c(OC)c43)C2C1=O (centres undefined)	.	0	-4	.	.	3
Cc1ccc(S(=O)(=O)N2CC(CBr)=CCC2c2ccccc2)cc1 (centres undefined)	16*	.	.	.	.	.
CC(C)(C)c1ccc(C(=O)NC(=S)NNC(=O)c2cccs2)cc1	.	-12	92*	2	5	86*
O=C(Nc1cccc(Cl)c1)C1=Cc2cc(Cl)ccc2OC1	.	24	22	-1	-13	15
COc1ccc(C(=O)NC(=S)Nc2ccccc2N2CCCCC2)cc1[N+](=O)[O-]	.	10	94*	.	-1	0
Cc1nnc(SCC2=C(C(=O)O)N3C(=O)C(NC(=O)Cn4ncc(Cl)c4C)C3SC2)s1 (centres undefined)	0	.	99*	.	5	99*
COc1cc(-c2nc3ccc4ccccc4c3c3c2CCC3)ccc1O	-1	5	101*	-1	-1	99*
O=C(c1cn(-c2ccccc2)nc1-c1ccncc1)n1nnc2ccccc21	100*	.	-6	1	5	-1
CCOC(=O)/C=c1/s/c(=C/c2ccc3cc(OC)ccc3c2)c(=O)n1CC(=O)NCC1CCCO1 (centres undefined)	12*	3	-3	.	3	2
CC=CC(=O)Nc1cccc(C2=NOC3(C2)CC(C(N)=O)N(C(=O)C=CCC)C3)c1 (centres undefined)	.	-10	-1	.	.	2
CCC[C@@H](CN1CCC[C@H]1CN1C(N)=NC[C@H]1CC(C)C)N1C[C@@H]([C@H](C)CC)N(CCc2ccc(Cl)c(Cl)c2)C1=N	2	.	100*	-1	-5	100*
CN(C)c1ccc(/C=C/c2cc[n+](C)c3ccccc23)cc1	0	.	.	.	-43	.
CC1OC(OC2C(Oc3cc(O)c4c(c3)OC(c3ccc(O)cc3)CC4=O)OC(CO)C(O)C2O)C(O)C(O)C1O (centres undefined)	.	85*!	-6	.	.	2
COc1ccc(NN=C(C=NO)C(=O)c2ccc(OC)cc2)cc1	.	.	-15	.	.	8
Cc1ccccc1NC(C)C(=O)NN=Cc1c[nH]c2ccccc12 (centres undefined)	.	-8	-9	.	.	-4
C=CCC(CC(=O)NC(CO)Cc1ccccc1)C(=O)NC(COC(=O)C(CC=C)CC(=O)OC(C)(C)C)Cc1ccccc1 (centres undefined)	.	17	7	.	.	-1

Compound activity deposited in PubChem BioAssay by several laboratories.
